The text below walks through data of PMC4336329 (PLoS ONE, 2015).

SMILES strings stand for the structures. In all, about 310,000 compounds went through this assay and about 14,000 (4.5%) showed an effect of 50% or more. The effect is printed as a negative number. The full list was thinned out, with strong results kept by preference.
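Note: peak tail current of the secondary pulse compared with the same well before compound.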

The target of this experiment is human ether-à-go-go-related gene (hERG) potassium channel (human, UniProt Q12809). Nature of the experiment: primary screen, population patch clamp on CHO cells stably expressing hERG; higher = less effect of the substance.
Chain of human ether-à-go-go-related gene (hERG) potassium channel (Q12809 whole entry, looked up): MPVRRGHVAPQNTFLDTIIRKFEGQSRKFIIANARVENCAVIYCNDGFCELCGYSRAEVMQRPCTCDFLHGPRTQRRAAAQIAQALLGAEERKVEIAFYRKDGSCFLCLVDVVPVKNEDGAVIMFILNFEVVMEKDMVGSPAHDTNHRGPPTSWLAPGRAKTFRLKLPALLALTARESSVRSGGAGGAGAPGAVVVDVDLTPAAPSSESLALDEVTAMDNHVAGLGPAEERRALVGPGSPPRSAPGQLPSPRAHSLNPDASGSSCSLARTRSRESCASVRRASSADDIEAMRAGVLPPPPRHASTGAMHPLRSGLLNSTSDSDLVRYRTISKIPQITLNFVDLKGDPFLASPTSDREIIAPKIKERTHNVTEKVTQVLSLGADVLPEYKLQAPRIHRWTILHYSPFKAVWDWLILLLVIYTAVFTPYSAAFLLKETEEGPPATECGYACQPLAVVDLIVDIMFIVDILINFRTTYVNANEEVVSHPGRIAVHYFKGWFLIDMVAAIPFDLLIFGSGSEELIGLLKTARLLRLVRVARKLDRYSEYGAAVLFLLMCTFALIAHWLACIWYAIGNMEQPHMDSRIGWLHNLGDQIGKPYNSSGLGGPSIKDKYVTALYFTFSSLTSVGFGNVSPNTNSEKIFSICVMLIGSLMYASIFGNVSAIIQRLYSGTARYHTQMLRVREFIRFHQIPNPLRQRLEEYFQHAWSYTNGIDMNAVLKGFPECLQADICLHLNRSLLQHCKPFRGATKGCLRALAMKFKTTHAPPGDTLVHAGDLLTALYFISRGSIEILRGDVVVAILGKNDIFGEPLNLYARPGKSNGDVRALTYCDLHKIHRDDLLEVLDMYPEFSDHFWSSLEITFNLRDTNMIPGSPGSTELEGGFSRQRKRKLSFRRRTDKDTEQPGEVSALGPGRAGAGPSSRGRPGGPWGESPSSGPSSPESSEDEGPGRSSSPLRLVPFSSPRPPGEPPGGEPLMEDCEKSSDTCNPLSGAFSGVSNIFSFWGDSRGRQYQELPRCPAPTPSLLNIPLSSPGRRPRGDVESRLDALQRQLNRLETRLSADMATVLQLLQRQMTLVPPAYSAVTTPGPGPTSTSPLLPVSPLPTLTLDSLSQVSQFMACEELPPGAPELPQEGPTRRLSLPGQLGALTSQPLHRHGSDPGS
On to `O=C(COC(=O)c1cccc(S(=O)(=O)N2CCc3ccccc32)c1)NCc1ccco1`, for which the “hERG current change (%, negative = inhibition) at 10uM” value was 21.5%.
The value for `O=C(c1ccccc1)N1CCN(Cc2c[nH]c3ccccc23)CC1` was -16.4%; that for `COC(=O)CSc1nnc(CSc2nc(C)cc(C)n2)n1Cc1ccco1` was 7.23%.
The result for `COc1cccc(C(=O)Nc2cccc(NC(C)=O)c2)c1` reads -8.39%; that for `COc1ccc(N2CC(C(=O)NCCC3=CCCCC3)CC2=O)c(OC)c1` (centres unmarked), -4.67%.
The result for `Brc1ccccc1CN1CCN(Cc2c[nH]c3ccccc23)CC1.O=C(O)C(=O)O` reads -20.1%; that for `CCC1(CC)NC(=O)N(CC(=O)OCC(=O)c2ccccc2OC)C1=O`, 0.647%; that for `COc1ccccc1CNC(=O)C/C(C)=N/NC(=O)COc1ccc(C)cc1Br`, -63.9%.
Consider `Cc1ccc(C(C)C)cc1OCCCCN1CCCC1`, for which the “hERG current change (%, negative = inhibition) at 10uM” value was -49%.
The result for `NC(=O)c1ccsc1NC(=O)c1cccs1` reads -13.6%; that for `COc1ccccc1Nc1nc(NCC2CCCO2)c2ccccc2n1.Cl` (centres unmarked), -59.6%; that for `Cc1csc(SCC(=O)NC2CCCCC2)n1`, -1.79%.
Turning to `C=CCc1ccc(OCCCOc2ccc(C(=O)O)cc2)c(OC)c1`, the “hERG current change (%, negative = inhibition) at 10uM” value is -1.14%.
The result for `O=C(Nc1cc2c3c(c1)CC(=O)N3CCC2)C1CCCCC1` reads -5.43%; that for `COc1ccc(C=C(C#N)C#N)c(CSc2ccccn2)c1`, 1.19%; that for `CNC(=O)c1ccc(N(Cc2ccccc2C)S(C)(=O)=O)cc1`, -6%.
For `COc1ccc(N2CC(C)Cn3c2nc2c3c(=O)[nH]c(=O)n2C)cc1` (centres unmarked), the “hERG current change (%, negative = inhibition) at 10uM” value was -24.3%.
As for `CN(C)CCn1c2c(c(SCC(=O)N3CCc4ccccc43)nc1=O)CCCC2`, the “hERG current change (%, negative = inhibition) at 10uM” value is on record as -44.7%.
The value for `Cc1cc(Br)cn2ccnc12` was -6.51%; that for `COc1ccc(C2=NOC(Cn3nc(C(=O)O)cc3-c3ccccc3)C2)cc1` (centres unmarked) was -10.3%; that for `O=C(Cc1c(Cl)cccc1Cl)N1CCN(Cc2ccccc2)CC1` was -0.0324%.
The value for `CCc1nnc(NC(=O)CSc2nnc(CNc3cccc(Cl)c3)n2CC)s1` was -59.6%; that for `CC(NC(=O)C(=O)NCc1cccs1)c1ccccc1` (centres unmarked) was 16.9%.
Consider `O=C(/C=C/c1ccc(F)cc1)NC(=S)Nc1ccccc1C(=O)NC1CCCCC1`, for which the “hERG current change (%, negative = inhibition) at 10uM” value is 2.56%.
The value for `O=C(CCc1nnc2n(CCc3ccccc3)c(=O)c3ccccc3n12)NCCCN1CCCCC1` was -77.6%; that for `CCOc1ccccc1NC(=O)NC1(C(=O)N2CCOCC2)CCCCC1` was 15.6%; that for `COc1ccc(OC)c(Nc2cc(C)nc3ccc(C)cc23)c1` was -68.6%.
Regarding `OC(CNCc1ccc(F)cc1)(c1ccc(F)cc1)c1ccc(F)cc1`, the “hERG current change (%, negative = inhibition) at 10uM” value is given as -33.7%.
As to `CC1=NN(C(=O)c2nn(C)cc2Br)C(O)(C(F)(F)F)C1` (centres unmarked), the “hERG current change (%, negative = inhibition) at 10uM” value is 10.3%.
As to `COc1ccc(CCC(C)NCc2cccc(Br)c2)cc1` (centres unmarked), the “hERG current change (%, negative = inhibition) at 10uM” value was -64.6%.
`Cl.OC(COc1ccccc1)CN1C2=NCCCN2c2ccccc21` (centres unmarked): the “hERG current change (%, negative = inhibition) at 10uM” value is recorded as -67%.
On to `CCOC(=O)[C@@H]1[C@H]2COc3ccc(Br)cc3[C@H]2N2C(=O)N(c3ccc(C)cc3)C(=O)[C@]12C`, for which the “hERG current change (%, negative = inhibition) at 10uM” value stood at -4.14%.
With `Cc1ncc(CN2CCCC(CCC(=O)NCc3ccccc3F)C2)s1` (centres unmarked), the “hERG current change (%, negative = inhibition) at 10uM” value is given as 17.8%.
In the case of `Cc1ccc(/C=N/NC(=O)CSc2nc3nc(C)cc(C)n3n2)cc1`, the “hERG current change (%, negative = inhibition) at 10uM” value is -19.3%.
The value for `COc1cc(-c2cc(-c3ccc(O)cc3)nc(N)c2C#N)ccc1O` was 18.5%; that for `CCn1c(SCC(=O)Nc2cc(C)on2)nnc1-c1ccco1` was -4.87%; that for `N/C(=N\OC(=O)/C=C/c1ccccc1)c1ccc(Br)cc1` was 4.83%.
The result for `Cc1ccc2cc(CN(CCN3CCCC3)C(=O)Nc3ccccc3)c(=O)[nH]c2c1C` reads -57.8%.
The value for `Cc1nn(-c2ccccc2)c(N2CCCC2)c1/C=C1\N=C(c2ccccc2)OC1=O` was 11.7%.
Consider `CCOC(=O)c1cn2nc(Oc3ccc(OC)cc3)ccc2n1`, for which the “hERG current change (%, negative = inhibition) at 10uM” value is 4.29%.
The value for `O=C(NC1=NCCS1)C1CC2CCC1C2` (centres unmarked) was 2.05%; that for `CCOC(=O)CNC(=O)CSc1nc2cccnc2n1Cc1ccccc1` was -53.9%.
Consider `CC(C)COC(=O)C(C#N)c1nc2ccccc2nc1N1CCN(Cc2ccccc2)CC1` (centres unmarked), for which the “hERG current change (%, negative = inhibition) at 10uM” value is recorded as -12%.
The result for `Cn1cccc1/C=N\NC(=O)C1COc2ccc(C(C)(C)C)cc2O1` (centres unmarked) reads -3.42%.
The result for `Cc1ccc2cc(CN(CCN3CCCC3)C(=O)Nc3ccc(F)cc3)c(=O)[nH]c2c1C` reads -70.7%; that for `Cc1ccc2cc(C(c3nnnn3C3CCCC3)N(Cc3cccnc3)Cc3ccco3)c(=O)[nH]c2c1` (centres unmarked), -77.8%.
The result for `Fc1cccc(Nc2nc3ccccc3n3cnnc23)c1` reads 4.55%; that for `Cc1noc(C)c1S(=O)(=O)N(CC(=O)N1CCn2c1nc1ccccc12)c1ccc(C(C)C)cc1`, -14.9%; that for `O=C(Cc1ccccc1)N1CCN(C2CCCC2)CC1`, 0.401%.
In the case of `Cc1nn(C(C)C(=O)NCc2ccccc2F)c(=O)c2nn(-c3ccccc3)c(C)c12` (centres unmarked), the “hERG current change (%, negative = inhibition) at 10uM” value amounted to 13.8%.
Consider `COc1ccc(CNCCC(c2ccc(OC(C)C)cc2)c2ccccc2OC)cc1OC` (centres unmarked), for which the “hERG current change (%, negative = inhibition) at 10uM” value is listed as -71.3%.
The result for `Cc1nc2c(-c3ccccc3)c(C)nn2c(C)c1CC(=O)O` reads 5.02%; that for `Cc1ccccc1Cn1c(CN2CCc3ccccc3C2)nc2c1c(=O)n(C)c(=O)n2C`, -15.9%.
On to `Cc1ccc(-c2nn(-c3ccccc3)cc2CO)o1`, for which the “hERG current change (%, negative = inhibition) at 10uM” value came out at -0.28%.
The value for `CC(=O)Nc1ccc(Nc2c3ccccc3nc3ccccc23)cc1` was -55.7%; that for `O=C(COc1ccccc1[N+](=O)[O-])N1CCN(S(=O)(=O)c2ccccc2)CC1` was -46.6%.
The value for `CN(C)c1ccc(/C=C/c2nc3ccccc3s2)cc1` was 17.7%.
The value for `COc1ccc(C(=O)C2CCCN(Cc3cnc(N4CCOCC4)s3)C2)c(OC)c1` (centres unmarked) was -46.9%; that for `CCc1ccc2[nH]c(=O)c(C(c3nnnn3CCOC)N3CCN(c4ccccc4)CC3)cc2c1` (centres unmarked) was -11.6%.
`CCOc1ccc(CCNC(=O)C2CCN(c3nnc(-n4cccc4)s3)CC2)cc1OCC`: the “hERG current change (%, negative = inhibition) at 10uM” value is given as -35.7%.
The value for `CCS(=O)(=O)Nc1ccc(Cc2ccncc2)cc1` was -0.00702%.
The value for `CCOC(=O)N1CCN(C(=O)c2cccn3c(=O)c4sccc4nc23)CC1` was -35.9%; that for `Cc1ccc(Cn2c(=O)n(-c3ccccc3)c(=O)c3ccc(C(=O)NCc4ccco4)cc32)cc1` was -10.1%.
`O=C(N/N=C/c1cn[nH]c1-c1ccc(F)cc1)c1ccncc1`: the “hERG current change (%, negative = inhibition) at 10uM” value amounted to 6.55%.
Take `COc1ccc(CC(=O)NCc2nnc(SCc3ccc(C)cc3)n2C)cc1`: the “hERG current change (%, negative = inhibition) at 10uM” value is listed as 5.49%.
The value for `C/C(=N\NC(=O)Cn1nc(C)c([N+](=O)[O-])c1C)c1ccco1` was 26%.
Consider `COC(=O)c1ccc(C(=O)N2CCCC(CNC(=O)c3ccc(F)cc3)C2)cc1` (centres unmarked), for which the “hERG current change (%, negative = inhibition) at 10uM” value is -5.82%.
`CCOc1cc(C)nc(N2CCN(C3CCCCC3)CC2)n1`: the “hERG current change (%, negative = inhibition) at 10uM” value is on record as -67.5%.
The result for `CCCc1ccc2oc(C(=O)N(C)Cc3nccs3)c(C)c2c1` reads -48.3%.
On to `CN1CCN(CC(=O)Nc2ccccc2[N+](=O)[O-])CC1`, for which the “hERG current change (%, negative = inhibition) at 10uM” value was -13.2%.
Turning to `COc1ccccc1N1CCN(Cc2ccccc2Cl)CC1`, the “hERG current change (%, negative = inhibition) at 10uM” value is listed as -23.5%.
The value for `COc1ccc(C(=O)CC(=O)C(=O)Nc2cccc(C(C)=O)c2)cc1` was 29.9%; that for `Cc1ccc(-n2nc3c(=O)n(C(C)C(=O)NCCC4=CCCCC4)nc(C)c3c2C)cc1` (centres unmarked) was -51.4%.
The result for `COc1ccc(-n2nc(C(=O)NCC(=O)NCc3ccccc3OC)c3ccccc3c2=O)cc1` reads -69.5%.
As to `O=C(O)CSCC(=O)N1CCN(c2ncnc3scc(-c4ccccc4)c23)CC1`, the “hERG current change (%, negative = inhibition) at 10uM” value stood at 25.4%.
As to `O=C(C[n+]1ccc(C(=O)N/N=C/c2ccc(OCc3ccccc3)cc2)cc1)c1ccccc1.[Br-]`, the “hERG current change (%, negative = inhibition) at 10uM” value is 1.3%.
On to `O=C(NCc1cccs1)c1ccc(CS(=O)Cc2cccc(Cl)c2)o1` (centres unmarked), for which the “hERG current change (%, negative = inhibition) at 10uM” value is -39.6%.
The value for `Cc1nnc(NC(=O)c2cc(S(=O)(=O)N3CCCCC3)ccc2Cl)s1` was 14.6%; that for `C=CCNC(=O)NC(=S)c1ccccc1` was -4.57%.
Take `c1ccc(Cn2c(SCc3nc4ccccc4s3)nnc2-c2ccco2)cc1`: the “hERG current change (%, negative = inhibition) at 10uM” value is reported as -34.1%.
`CC(Oc1ccc(Br)cc1)C(=O)NNC(=O)CCN1CCN(c2ccccc2)CC1` (centres unmarked): the “hERG current change (%, negative = inhibition) at 10uM” value is given as -61.9%.
Consider `COc1cccc(OC)c1C(=O)NC(=S)N1CCOCC1`, for which the “hERG current change (%, negative = inhibition) at 10uM” value is recorded as 17.2%.
With `Cc1ccc(-c2nc(C(=O)NCCCN3CCOCC3)cc3c2[nH]c2ccccc23)cc1`, the “hERG current change (%, negative = inhibition) at 10uM” value is reported as -15%.
